Eight compounds from PubChem BioAssay (NCI) can be followed below.

About 83,000 compounds went through this panel and 20% of them were active in at least one assay; those are over-represented in the sample as a whole.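 For each line, cells grew in 96-well plates with the test compound present at a single concentration for 48 hours.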 A number with no mark means an inactive call. Activity calls are given as the source filed them. The calls were made as follows: active = growth percent below 10; inactive = the rest.

Some test systems named below: NCI-H23 lung; NCI-H226 lung; NCI-H322M lung; HOP-62 NSCLC; NCI-H460 lung; HOP-92 NSCLC; NCI-H522 lung; A549/ATCC NSCLC; 786-0 renal; COLO 205 colon; DU-145 prostate; K-562 leukemia; MALME-3M melanoma; MDA-MB-231 breast; RXF 393 renal; SF-268 CNS; SF-295 CNS; SF-539 CNS; UACC-257 melanoma; M14 melanoma.
Common to all, as to assay: NCI-60 one-dose screen, 48 h (100 = growth as untreated, 0 = no growth, -100 = all killed)
What all share (conditions): 10 µM unless noted

As to `COc1cccc(OC)c1Oc1c(-c2nc3ccccc3s2)c(C)nn1-c1ccccc1`, the growth with NCI-H23 lung was 74.4%; in the assay on NCI-H226 lung it was 79.9%; with NCI-H322M lung, 65.6%; with HOP-62 NSCLC, 70.4%; with NCI-H460 lung it was 78.8%; in the assay with HOP-92 NSCLC it was 62.2%. The growth in the assay on NCI-H522 lung is 68.3%; in the assay on A549/ATCC NSCLC it was 67.4%; in the assay with 786-0 renal, 91.4%; in the assay with COLO 205 colon, 98.4%; in the assay on DU-145 prostate it was 79.4%; with K-562 leukemia it was 61%. The growth in the assay with MALME-3M melanoma is 81.7%; in the assay with MDA-MB-231 breast, 76.4%; in the assay with RXF 393 renal, 67.9%; in the assay with SF-268 CNS, 77.1%; in the assay with SF-295 CNS it was 69.4%; with SF-539 CNS, 92%. The growth is 92.4% with UACC-257 melanoma and 72.3% in the assay on M14 melanoma.

`Cc1ccc(Nc2nc(-c3ccc(F)cc3)c(C#N)c(=O)n2C)cc1`: the growth in the assay with NCI-H23 lung was 66.7%; in the assay on NCI-H226 lung it was 64%; with NCI-H322M lung it was 74.8%; in the assay with HOP-62 NSCLC, 50.9%; with NCI-H460 lung, 84.5%; with HOP-92 NSCLC it was 0.0271% (active). Besides, the growth in the assay with NCI-H522 lung was 49.7%; in the assay on A549/ATCC NSCLC it was 61.7%; in the assay on 786-0 renal it was 67.5%; in the assay with COLO 205 colon it was 66.8%; in the assay on DU-145 prostate, 72.7%; in the assay with K-562 leukemia it was 97.6%. Besides, the growth with MALME-3M melanoma is 45.8%; in the assay on MDA-MB-231 breast it was 23.4%; with RXF 393 renal it was 50.2%; with SF-268 CNS it was 66.5%; in the assay on SF-295 CNS it was 79.1%; with SF-539 CNS it was 64.8%. Besides, the results for the growth with UACC-257 melanoma and in the assay with M14 melanoma were 74.5% and 77.9%, respectively.

For `Cc1cc2nc3c4ccccc4n(CCN(C)C)c3nc2cc1C`, the growth in the assay with NCI-H23 lung was 8.98% (active); with NCI-H226 lung, 11.3%; in the assay with NCI-H322M lung, 0.121% (active); with HOP-62 NSCLC, 2.09% (active); with NCI-H460 lung, -32.7% (active); with HOP-92 NSCLC, 28.1%. The growth with NCI-H522 lung was -19.1% (active); in the assay on A549/ATCC NSCLC it was -33.8% (active); in the assay with 786-0 renal, 23.2%; in the assay with COLO 205 colon it was -29.8% (active); in the assay on DU-145 prostate, 1.97% (active); with K-562 leukemia, 8.35% (active). For the same compound, the growth in the assay on MALME-3M melanoma was -10.5% (active); in the assay on MDA-MB-231 breast, 3.96% (active); in the assay with RXF 393 renal, 8.24% (active); with SF-268 CNS, 31.2%; with SF-295 CNS it was 27.6%; with SF-539 CNS, 12.2%. Further, the growth in the assay with UACC-257 melanoma was 2.35% (active); with M14 melanoma, 13.2%.

In the case of `COc1cc(Nc2ncccc2NC(=O)c2cn(Cc3cccc(Oc4ccccc4)c3)nn2)cc(OC)c1`, the growth in the assay on NCI-H23 lung is 83.8%; with NCI-H226 lung, 83%; in the assay on NCI-H322M lung it was 85.5%; in the assay on HOP-62 NSCLC, 99.7%; in the assay with NCI-H460 lung, 102%; in the assay on HOP-92 NSCLC it was 98.4%. Also, the growth is 81% in the assay with NCI-H522 lung; 86% with A549/ATCC NSCLC; 87.2% in the assay with 786-0 renal; 86.5% in the assay with COLO 205 colon; 86.2% with DU-145 prostate; 45.4% with K-562 leukemia. Also, the growth in the assay with MALME-3M melanoma is 92.3%; in the assay with MDA-MB-231 breast, 66%; with RXF 393 renal, 74.6%; in the assay with SF-268 CNS, 73.8%; in the assay on SF-295 CNS, 93.4%; in the assay on SF-539 CNS it was 93%. The growth is 104% with UACC-257 melanoma and 67.6% in the assay on M14 melanoma.

Consider `Cc1ccc(C(=O)c2ccc(CC(=O)N/N=C/c3ccc(O)cc3O)n2C)cc1`, for which the growth was 42.4% in the assay on NCI-H23 lung; 65.7% with NCI-H226 lung; 38% in the assay with NCI-H322M lung; 40.6% with HOP-62 NSCLC; 21.1% in the assay on NCI-H460 lung; 83.1% in the assay with HOP-92 NSCLC. The growth with NCI-H522 lung is 55.5%; in the assay with A549/ATCC NSCLC, 46.6%; in the assay with 786-0 renal, 43.4%; in the assay with DU-145 prostate it was 51.3%; in the assay on K-562 leukemia it was 45%; in the assay with MALME-3M melanoma, 48.6%. In addition, the growth in the assay with MDA-MB-231 breast is 51.4%; in the assay on RXF 393 renal it was 49.7%; in the assay with SF-268 CNS, 37.3%; in the assay on SF-295 CNS, 47.2%; with SF-539 CNS it was 44.4%; in the assay on UACC-257 melanoma, 68.3%. The growth with M14 melanoma was 28.8%.

Consider `CC(C(=O)O)n1c(O)c(C=Nc2cccnc2)sc1=S` (stereo not drawn), for which the growth in the assay on NCI-H23 lung is 99.1%; in the assay on NCI-H226 lung, 85.3%; in the assay on NCI-H322M lung, 93.1%; with HOP-62 NSCLC it was 89.5%; in the assay with NCI-H460 lung, 100%; in the assay on HOP-92 NSCLC, 86%. Moreover, the growth with NCI-H522 lung was 89.2%; in the assay on A549/ATCC NSCLC, 92.4%; in the assay on 786-0 renal, 95.5%; with COLO 205 colon it was 107%; with DU-145 prostate, 97%; in the assay with K-562 leukemia, 89%. Also, the growth in the assay with MALME-3M melanoma was 98.8%; in the assay on MDA-MB-231 breast it was 86.3%; in the assay on RXF 393 renal it was 88.7%; in the assay with SF-268 CNS, 87.7%; in the assay with SF-295 CNS it was 101%; with SF-539 CNS, 98.1%. Also, the growth in the assay on UACC-257 melanoma is 103%; in the assay on M14 melanoma, 95.3%.

Take `COc1ccc(Cn2cc(C(=O)N=Nc3c(O)[nH]c4c(Cl)cccc34)nn2)cc1`: the growth is 99.3% in the assay with NCI-H23 lung; 102% with NCI-H226 lung; 101% with NCI-H322M lung; 110% with HOP-62 NSCLC; 99.7% in the assay with NCI-H460 lung; 105% in the assay with HOP-92 NSCLC. The growth in the assay with NCI-H522 lung is 84%; in the assay with A549/ATCC NSCLC, 102%; with 786-0 renal, 106%; in the assay with COLO 205 colon it was 114%; with DU-145 prostate, 105%; in the assay on K-562 leukemia it was 89.2%. Moreover, the growth in the assay with MALME-3M melanoma is 99.7%; in the assay on MDA-MB-231 breast, 98.5%; with RXF 393 renal it was 109%; with SF-268 CNS, 94.7%; in the assay on SF-295 CNS, 109%; in the assay on SF-539 CNS, 108%. Moreover, the growth in the assay with UACC-257 melanoma is 92.9%; with M14 melanoma, 106%.

As for `COc1cc(/C=C2\CN(S(=O)(=O)c3ccc(C)cc3)C/C(=C\c3cc(CN4CCCCC4)c(O)c(OC)c3)C2=O)cc(CN2CCCCC2)c1O`, the growth is -64% (active) in the assay with NCI-H23 lung; -52.5% (active) in the assay on NCI-H226 lung; -74.4% (active) with NCI-H322M lung; -81.7% (active) in the assay on HOP-62 NSCLC; -72.5% (active) in the assay on NCI-H460 lung; -75.3% (active) with HOP-92 NSCLC. The growth in the assay on NCI-H522 lung was -58% (active); with A549/ATCC NSCLC it was -84.9% (active); in the assay on 786-0 renal, -65.4% (active); in the assay on DU-145 prostate, -88.1% (active); in the assay with K-562 leukemia, -24.2% (active); in the assay on MALME-3M melanoma, -82.4% (active). The growth in the assay with MDA-MB-231 breast was -73.1% (active); in the assay with RXF 393 renal, -72.1% (active); in the assay on SF-268 CNS, -61.1% (active); in the assay with SF-295 CNS it was -74.7% (active); in the assay with SF-539 CNS, -84.8% (active); with UACC-257 melanoma it was -89.6% (active). In addition, the growth in the assay on M14 melanoma is -89% (active).
